# This is a sample that favours compounds with a hit; in the whole collection about 7.5% have one here.
# FLuc modulator: inhibits or activates purified firefly luciferase, miR-21 counter-screen | P08659 | purified FLuc, Km substrates, luminescence inhibition | Potency, µM (series often up to 57.5 µM), for inactives: at the top dose activity change, negative = inhibition, hits mostly inhibitors | 360,000 compounds, 6.9% hits | AID 588342;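 also: plate controls were vehicle for no effect and reference inhibitor for full effect; nearly all actives have a fitted effect of over 55% in size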
# Target sequence (P08659 whole entry, looked up): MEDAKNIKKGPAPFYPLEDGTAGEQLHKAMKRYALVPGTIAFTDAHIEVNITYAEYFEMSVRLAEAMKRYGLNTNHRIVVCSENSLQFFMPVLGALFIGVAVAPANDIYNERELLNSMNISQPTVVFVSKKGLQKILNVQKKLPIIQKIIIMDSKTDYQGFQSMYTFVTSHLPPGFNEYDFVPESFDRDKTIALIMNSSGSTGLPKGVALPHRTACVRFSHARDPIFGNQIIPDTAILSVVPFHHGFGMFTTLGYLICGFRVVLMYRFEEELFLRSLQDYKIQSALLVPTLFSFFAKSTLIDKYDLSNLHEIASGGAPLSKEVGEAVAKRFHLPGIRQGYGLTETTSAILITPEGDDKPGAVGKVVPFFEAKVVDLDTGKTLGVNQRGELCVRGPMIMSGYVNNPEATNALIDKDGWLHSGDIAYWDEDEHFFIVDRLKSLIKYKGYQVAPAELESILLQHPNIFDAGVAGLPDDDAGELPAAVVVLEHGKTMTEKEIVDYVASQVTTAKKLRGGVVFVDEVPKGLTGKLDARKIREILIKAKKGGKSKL
#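 Biochemical qHTS of compounds, final roughly 60 µM downward over six points, against 10 nM purified firefly luciferase using Km concentrations of substrates (10 uM D-luciferin, 10 uM ATP) in Tris acetate pH 7.5 buffer; luminescence output.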
# Luc counter: Kinase-Glo luciferase inhibition (counter-screen); Q27757; Kinase-Glo luciferase, ATP luminescence, 8 min; Potency, µM (top dose mostly 38.3 µM), for inactives: top-dose activity change, negative = inhibition, most hits filed as inhibitors; 200,000 compounds, 0.28% hits; AID 1379; also: % is scaled to controls: 0 for no effect and ±100 for the full control effect; nearly all actives have a fitted effect of over 60% in size
#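 Recombinant Kinase-Glo luciferase, 10 uM ATP (linear range), luciferin; imidazole pH 7.2 / KCl / MgCl2 / Tween / BSA buffer; 8 min RT; luminescence.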
# SMN2 splice enh: increases expression of the SMN2 splice variant; HEK293 SMN2-luciferase splicing reporter, luminescence, 30-36 h; Potency, µM (highest dose often 46.1 µM), for inactives: top-dose activity change, positive = activation, usual class: activators; 210,000 compounds, 2.8% hits; also: % of control where 0% means no effect; nearly all actives have a fitted effect of over 55% in size
#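 qHTS luciferase splicing reporter: luminescence rises when SMN2 exon 7 is included in transfected HEK293 cells. Compound exposure lasted 30-36 h at 37C, with 4.5 mM final sodium butyrate as control, followed by a ONE-Glo read.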
# NPC1 promoter act: activators of NPC1 promoter | 320,000 compounds, 2.4% hits | Potency, µM (doses to about 9.22 µM), without a hit: at the top dose activation, most hits filed as activators | AID 485313 | Huh7 NPC1 promoter luciferase reporter, 24 h; also: % of control where 0% means no effect; nearly all actives have a fitted effect of over 60% in size
#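 Cells: Huh7 expressing luciferase under the NPC1 promoter, 1500/well. Seeded 2 h, compound added, incubated 24 h at 37 °C. Luciferase reagent, 10 min ambient, then luminescence.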
# Rab9 prom act: activates the Rab9 promoter | 320,000 compounds, 2.8% hits | Potency, µM (highest dose often 9.22 µM), for the others: top-dose activation, negative = inhibition, most hits filed as activators | Huh7 Rab9 promoter-luciferase reporter, luminescence, 24 h; also: % of control where 0% means no effect; nearly all actives have a fitted effect of over 60% in size
#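 Huh7 reporter line, Rab9 promoter upstream of luciferase. Compound exposure 24 h at 37 °C in reduced-serum medium with 10% FBS. Read-out: luminescence.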
# ELG1 genotox: genotoxicity induction in ELG1-luciferase HEK293T cells. HEK293T ELG1-luciferase reporter, luminescence, 16 h. Potency, µM (titrated, usually from 46 µM), inactives show at the highest dose activity change, positive = activation, most hits filed as activators. 330,000 compounds, 1.3% hits. AID 504466; also: % of control where 0% means no effect; nearly all actives have a fitted effect of over 60% in size
#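 Genotoxicity was scored as increased ELG1-luciferase reporter signal, measured by ONE-Glo luminescence (30 min, room temperature). Compound or vehicle exposure of the HEK293T reporter cells lasted 16 hr at 37°C.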
# An asterisk follows results filed as active; ? = inconclusive; . = not tested or not shown; [ ] = another dose, or the depositor's remark. Calls follow the shape of the dose curve; as a rule, active = well fitted curve in the direction sought with a large enough effect; inconclusive = small, poorly fitted or top-dose-only effect, or another doubt; inactive = no such curve, though single readings can be large; an effect the other way counts as inactive or inconclusive. Potency is read from the fitted curve at half-maximal effect.
SMILES,FLuc modulator,Luc counter,SMN2 splice enh,NPC1 promoter act,Rab9 prom act,ELG1 genotox
CC(=O)Nc1ccc2nc(NC(=O)CCc3ccccc3)sc2c1,-16%,0%,-1%,-2%,?,-2%
CCn1ncc(/C=N\NC(=O)c2csc3ccccc23)c1C,11µM*,8%,23%,-10%,-8%,?
CCOC(=O)C1CCN(C(=O)c2cc3cc4ccc(C)cc4nc3o2)CC1,?,.,.,0.89µM*,0.45µM*,?
CCN(CC)S(=O)(=O)c1ccc(NC(=O)c2ccc(N3CCCC3=O)cc2)cc1,.,.,.,.,.,2%
Cc1ccc(NS(=O)(=O)c2ccc(OCC(N)=O)cc2)cc1,1%,1%,4%,-3%,0%,1%
CC(C)(C)c1ccc(OCC(=O)N/N=C/c2ccc(N3CCOCC3)cc2)cc1,5.4µM*,12%,-2%,0%,-9%,0%
CC(C)=C(C#N)c1nc2ccccc2s1,-14%,2%,-4%,-1%,-9%,0%
CCOC(=O)c1c(/N=C/c2ccc(OC)cc2O)sc2c1CCN(C)C2,?,.,.,1%,-3%,-2%
COc1cccc(Nc2nc(-c3sc(NC(=O)c4ccccc4)nc3C)cs2)c1,19µM*,-5%,-59%,0%,-1%,-7%
O=C(c1ccco1)n1nc(-c2ccc(Cl)cc2)nc1NCc1ccc(F)cc1,-1%,.,3%,.,.,.
Cc1cccc(/C(N)=N/OC(=O)Cc2ccccc2)c1,15µM*,-3%,11%,14%,20%,?
O=C(c1ccc(C(=O)N2CCCc3ccccc32)s1)N1CCCc2ccccc21,-1%,0%,-38%,-1%,0%,-9%
COc1ccc(Cc2nc3ccc(C(=O)NCc4cc(Br)ccc4OC)cc3o2)cc1,-1%,.,.,.,.,.
Cc1noc(NC(=O)c2ccccc2)c1C#N,-2%,0%,-24%,8%,-4%,4%
Cc1ccc(NC(=O)COC(=O)C2CCC(=O)N2)c([N+](=O)[O-])c1 (stereo not given),0%,1%,-38%,-2%,0%,0%
Cc1ccc2nc(-c3ccccn3)[nH]c2c1,1.3µM*,.,.,?,0.35µM*,?
CN(C)c1oc(-c2cccs2)nc1C#N,0%,0%,11%,1%,-2%,8%
CSCCC(NC(=O)c1ccc(Cl)cc1Cl)C(=O)NNC(=O)c1ccncc1 (stereo not given),15µM*,.,.,-3%,-6%,1%
COc1ccc(-c2nc3cnc(N4CCNCC4)nc3n(-c3ccccc3)c2=O)cc1,.,-5%,-59%,.,.,.
COc1ccc(C(=O)N2CCN(C(=O)c3cc(OC)c(OC)c(OC)c3)CC2)cc1,7%,1%,10%,-4%,-6%,-4%
CN(C)c1ccc(/C=C/c2ccc3ccccc3[n+]2C)cc1,?,?,-74%,-35%,-47%,10%
CSc1ccc(/C=N/NC(=O)c2sccc2C)cc1,0.43µM*,?,2.5µM*,0.56µM*,0.63µM*,1.8µM*
CCc1ccc(CNc2ccc3c(c2)ncn3C)cc1,9.5µM*,-3%,11µM*,2.2µM*,2.8µM*,?
Cc1ccc2c(=O)c(C(=O)c3ccccc3)cn(CC(=O)Nc3ccccc3C)c2n1,1%,.,.,.,.,.
CCOC(=O)c1c(C)[nH]c(C)c1C(=O)COC(=O)CNC(=O)C1CCCCC1,3%,0%,12%,-6%,-1%,3%
SMILES,FLuc modulator,Luc counter,SMN2 splice enh,NPC1 promoter act,Rab9 prom act,ELG1 genotox
CCCCC(=O)Nc1ccc(C(=O)c2ccccc2)cc1,?,3%,3%,8%,24%,12%
CCOc1ccc(NC(=O)C(=O)NCCc2csc(-c3ccc(F)cc3)n2)cc1,0%,.,.,.,.,.
COc1ccc(C(=O)OCc2cc(=O)n3c(C)csc3n2)cc1F,?,.,.,4µM*,2.2µM*,?
Cc1cc(C)cc(NS(=O)(=O)c2ccc3[nH]cc(C(=O)N4CCc5ccccc54)c(=O)c3c2)c1,0%,-1%,-5%[1.84 µM],2%,1%,-4%
O=C(O)/C(=C1\OC(=O)c2ccccc21)c1ccccc1,27µM*,4%,14%,-5%,-3%,1%
Nc1c(C(=O)Nc2ccc3c(c2)OCCO3)nnn1Cc1ccccc1Cl,?,.,.,2.8µM*,2.2µM*,17%
COc1cccc(CN(CC(=O)NCc2ccccc2)C(=O)c2csnn2)c1,0%,.,.,0%,-7%,-7%
Clc1ccc2nc(-c3ccc(Cl)nc3)[nH]c2c1,12µM*,.,.,2.2µM*,17%[1.84 µM],?
Cc1nc2ccccc2c2c1C(=O)N(c1cccc(C(=O)O)c1)C2=O,-18%,9%,17%,1%,-4%,4%
CC(=O)Nc1nc(C)c(-c2csc(Nc3ccccn3)n2)s1,11µM*,-7%,13µM*,3.5µM*,1.6µM*,8%
Cc1scc(C(=O)N/N=C/c2ccc(Cl)s2)c1C,3µM*,-5%,18µM*,3.5µM*,2.2µM*,?
Cc1csc(NC(=O)CSc2nsc(SCC(=O)Nc3nc(C)cs3)c2C#N)n1,?,1%,11µM*,2.5µM*,1.6µM*,?
CC(C)c1nc(-c2ccc([N+](=O)[O-])cc2)cs1,17µM*,0%,13%,11%,20%,8%
Cc1cc(C)c2nc(N3CCC(C(=O)NCCCN4CC(C)CC(C)C4)CC3)sc2c1 (stereo not given),?,0%,-34%,4%,26%,15%
CCc1nc2ccccc2n2c(-c3ccccc3)c3c(=O)n(C)c(=O)n(C)c3c12,-19%,.,-3%,.,.,.
O=[N+]([O-])c1ccccc1-c1nc(-c2ccc(Br)o2)no1,3µM*,-3%,17%[1.84 µM],3.2µM*,2.8µM*,?
CCC(C)(O)c1[nH]c2ccc(C(=O)OC)cc2c1C (stereo not given),21µM*,.,.,24%,29%,19%
O=C(O)c1cccc(-n2cccc2C=C2C(=O)c3ccccc3C2=O)c1,12µM*,.,.,-2%,-3%,9%
Nn1c(SCC(=O)Nc2ccc(Oc3ccccc3)cc2)nnc1C1CC1,?,-2%,-14%,-1%,8%,-7%
CCCN(S(=O)(=O)c1ccccc1F)S(=O)(=O)c1ccccc1Br,-1%,.,.,-1%,-3%,-8%
COC(=O)Cc1csc(NC(=O)c2ccc3ncsc3c2)n1,24µM*,.,.,21%,?,16%
CCCn1c(=O)c(C(=O)Nc2ncccc2O)c(O)c2ccccc21,-3%,.,.,7%,1%,-11%
O=C(COc1ccccc1)NCC(c1cccs1)S(=O)(=O)c1ccc(Cl)cc1 (stereo not given),-11%,.,.,.,.,.
Cc1ccc(-n2ncc(C(=O)NCCCN3CCCCC3)c2C2CCN(C(=O)OC(C)(C)C)CC2)cc1,-6%,.,.,.,.,.
COc1cc(C2Nc3cc(Cl)c(S(N)(=O)=O)cc3S(=O)(=O)N2)ccc1OCc1ccccc1 (stereo not given),?,-5%,8%,-2%,-4%,16µM*
N#Cc1cc2cc3c(cc2nc1N1CCCCC1)OCCO3,4.3µM*,-1%,13µM*,?,6.3µM*,?
O=C(CSc1nc2ccccc2s1)Nc1ccc2c(c1)oc1ccccc12,-2%,-3%,11µM*,17%,24%,8%

# High-throughput results (PubChem BioAssay)
